PubChem BioAssay (EPA / NIEHS)
Calls of active or inactive are those of the source. Rule for the calls: active = hit-call score of the fitted dose curve at least 0.9, where 1 is the maximum; inactive = score below 0.9.

Test: STM_H9_CystineISnorm_perc: Stemina devTOX quickPredict H9 human embryonic stem cell (hESC)-based Assay for Cystine (CYSS) Metabolite Biomarker, Normalized (AID 2283713)
From the text: STM_H9_secretome utilizes undifferentiated H9 cells to measure relative changes in two metabolites, ornithine (ORN) and cystine (CYSS) in the secretome, targeting a critical drop in the ORN/CYSS ratio as a biomarker for developmental toxicity.STM_H9_CystineISnorm_perc is one of 10 components calculated in the STM_H9_secretome assay. It measures the integrated area of the endogenous cystine normalized to the spiked-in isotopically labeled standard and to the median value of the 0.1% DMSO neutral control treatment using UPLC-HRMS technology.Data from the assay component STM_H9_CystineISnorm_perc was analyzed at the assay endpoint STM_H9_CystineISnorm_perc in the positive analysis fitting direction relative to DMSO as the negative control and baseline of activity. Using a type of binding reporter, gain or loss-of-signal activity can be used to understand relative metabolite change.
H9 hESCs maintained in a pluripotent state were exposed to test compound for 72h with chemical replenishment with media replacement every 24h. Cell-conditioned media from the final 24-h treatment period was collected for analysis of the targeted biomarker, and cell viability of the corresponding cell layer was assessed. The chemical library was tested in blinded fashion. Each test plate included 1uM Methotrexate (MTX; Selleck Chemicals, Houston, Texas) as a positive reference, 5 nM MTX as a negative reference, 0.1% DMSO as the neutral (vehicle) control, and sample-level media blanks.H9 cell-conditioned media from the final 24-h treatment period was collected for analysis of the targeted biomarker and cell viability was measured from the corresponding cell layer. Cell viability was measured using the CellTiter-Fluor assay (Promega, Madison, Wisconsin) based on proteolytic cleavage of a substrate to fluorescent signal proportional to the number of living cells. The cell viability Relative Fluorescence Unit (RFU) was background corrected and normalized to mean RFU of the neutral control (0.1% DMSO). The collected H9-cell-conditioned media samples were processed for targeted biomarker analysis as described (Palmer et al., 2013). Briefly, spent media samples were deproteinized (40% acetonitrile) and processed for UPLC-HRMS. Data acquisition was performed using 4 separate UPLC-HRMS systems, consisting of an Agilent 1290 Infinity LC system (Agilent Technologies) interfaced with an Agilent high-resolution mass spectrometer (models G6520A, G6520B, G6530A, and G6224A). A Waters Acquity UPLC BEH Amide column (2.1mm x 50mm, 1.7lm particle size; Waters, Milford, Massachusetts) maintained at 40C was applied for separation of metabolites using a 6.5min solvent gradient with 0.1% formic acid in water and 0.1% formic acid in acetonitrile (1.0ml/min flow rate). Data were acquired using MassHunter Acquisition software (version B 04.00, Agilent Technologies). The extracted ion chromatogram (EIC) areas for ORN, CYSS, and their respective spike-in C13-standards were determined using the Agilent MassHunter Quantitative Analysis software, version B.05.00 or newer (Agilent Technologies), and data were normalized as described in Palmer et al. (2017).

Row | Compound | outcome | AC50
1 | Nc1cccc2c(N)cccc12 | inactive | 
2 | O=C(O)Cc1cc(I)c(Oc2cc(I)c(O)c(I)c2)c(I)c1 | inactive | 
3 | C#C[C@]1(O)CC[C@H]2[C@@H]3CCC4=CC(=O)CC[C@@H]4[C@H]3CC[C@@]21C |  | 79.8 µM (active)
4 | CCCCCCCCCCCCc1ccccc1S(=O)(=O)O | inactive | 
5 | Cc1cc(CCN2CCN(c3nsc4ccccc34)CC2)cc2c1NC(=O)CC2(C)C |  | 8.41 µM (active)
6 | CN(C)C=O | inactive | 
7 | C[C@@H]1C[C@H]2[C@@H]3CCC4=CC(=O)C=C[C@]4(C)[C@@]3(F)[C@@H](O)C[C@]2(C)[C@@]1(O)C(=O)COP(=O)(O)O | inactive | 
8 | CCc1ccc(CCOc2ccc(CC3SC(=O)NC3=O)cc2)nc1 (configuration not stated) |  | 88.9 µM (active)
9 | N#C[C@@H]1CC(F)(F)CN1C(=O)CNC1CC2CCC(C1)N2c1ncccn1 (some centres not stated) | inactive | 
10 | CCN(CC)CCNc1ccc(CNC=O)c2sc3ccc(OC)cc3c(=O)c12 |  | 2.53 µM (active)
11 | CC1=C(/C=C/C(C)=C/C=C/C(C)=C/C(=O)O)C(C)(C)CCC1 |  | 0.00844 µM (active)
12 | COc1ccc([N+](=O)[O-])cc1N | inactive | 
13 | CN1CCN(c2ccccc2/C=C2\SCCN(c3ccc(Cl)c(Cl)c3)C2=O)CC1 |  | 7.81 µM (active)
14 | CC(O)CO (configuration not stated) |  | 675000 µM (active)
15 | CN1CCC[C@H]1c1cccnc1 | inactive | 
16 | O=C(OCCOCCOC(=O)c1ccccc1)c1ccccc1 | inactive | 
17 | c1ccc2c(c1)ccc1ccccc12 |  | 80.3 µM (active)
